Data on 64 compounds can be found in PubChem BioAssay AID1347419 (Sanford-Burnham Center for Chemical Genomics, 2020).

Screen size: about 99,000 compounds; about 820 (0.83%) were called active. The sample holds actives, similar compounds and a random draw of the others, so the mix is not that of the screen. Values without a mark were called inactive.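 Rule for the calls: active = Z-score of -3 or lower, scaled per plate to the spread of control and sample wells; inactive = z-score above -3.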

The target of this assay is Protein-tyrosine kinase 2-beta (Homo sapiens) (UniProt Q14289). The assay is described as follows: Pyk2 FERM oligomerization blockers – Q293 cells, FERM NanoBiT luminescence, HTS, primary screen (AID 1347419).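 Note: the deposit names both 25 µM and 10 µM; negative z-score means lost luminescence so less FERM oligomerization.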 More on the design: dose or concentration left out as unconfirmed. The conditions noted are these: hits give low values.
Protein-tyrosine kinase 2-beta (Homo sapiens), sequence (Q14289 whole entry, looked up): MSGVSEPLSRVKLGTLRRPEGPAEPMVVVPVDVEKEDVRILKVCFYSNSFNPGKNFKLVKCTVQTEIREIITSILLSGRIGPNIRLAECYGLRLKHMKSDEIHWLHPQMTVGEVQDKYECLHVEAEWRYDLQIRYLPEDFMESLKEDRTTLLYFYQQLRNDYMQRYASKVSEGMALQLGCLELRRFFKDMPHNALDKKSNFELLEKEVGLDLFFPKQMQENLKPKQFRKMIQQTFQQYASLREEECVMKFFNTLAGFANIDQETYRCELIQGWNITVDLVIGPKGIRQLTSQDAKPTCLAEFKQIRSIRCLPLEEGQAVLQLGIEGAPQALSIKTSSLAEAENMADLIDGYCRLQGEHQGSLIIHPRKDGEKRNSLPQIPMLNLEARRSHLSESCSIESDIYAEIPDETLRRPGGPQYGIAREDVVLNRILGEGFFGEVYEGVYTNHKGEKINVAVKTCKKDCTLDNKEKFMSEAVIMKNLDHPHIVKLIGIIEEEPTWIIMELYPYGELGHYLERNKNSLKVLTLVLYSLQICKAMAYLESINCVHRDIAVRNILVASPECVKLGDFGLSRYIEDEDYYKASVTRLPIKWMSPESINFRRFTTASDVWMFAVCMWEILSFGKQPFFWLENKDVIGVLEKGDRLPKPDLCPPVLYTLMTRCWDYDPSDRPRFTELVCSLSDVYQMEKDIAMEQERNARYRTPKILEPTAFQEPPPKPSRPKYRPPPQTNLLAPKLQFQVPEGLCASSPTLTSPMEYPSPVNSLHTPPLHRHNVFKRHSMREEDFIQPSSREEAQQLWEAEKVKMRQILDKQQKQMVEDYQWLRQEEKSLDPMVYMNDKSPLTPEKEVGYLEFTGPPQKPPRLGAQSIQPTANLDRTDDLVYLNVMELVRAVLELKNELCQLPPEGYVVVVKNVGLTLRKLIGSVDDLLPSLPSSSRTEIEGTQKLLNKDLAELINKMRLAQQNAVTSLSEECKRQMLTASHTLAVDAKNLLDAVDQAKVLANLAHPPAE
Turning to `O=C(Nc1ccc2c(c1)OCCO2)c1ccncc1`, the z-score was 0.87. As to `CCC(C)(C)n1nnnc1C(c1cccs1)N1CCN(c2nc3ccccc3s2)CC1` (centres undefined), the z-score was -3.48 (active).

Take `CCSc1nc(-c2ccc(OC)cc2)cc(-c2ccc(OC)cc2)c1C#N`: the z-score was -1.07.

With `CCCCC(=O)Nc1ccc2c(c1)OCCO2`, the z-score is -0.26. Turning to `Cc1cccc(-n2c(SCC(N)=O)nc3c(c2=O)C2(CCCCC2)Cc2ccccc2-3)c1`, the z-score is 1.27. For the compound `COc1ccc(Br)cc1CN(C)CC(=O)Nc1cc([N+](=O)[O-])ccc1OC`, the z-score is -1.86. In the case of `CCOC(=O)C1=C(C)NC(C)=C(C(=O)OCC)C1c1ccccn1` it was 1.06; in that of `CC(C)(C)C1CCC(=NNC(=O)c2cc(-c3ccccc3)n[nH]2)CC1` (centres undefined), 0.56. In the case of `N#Cc1c(N)nc2c3c(sc(=N)c2c1N)NC(=O)CC3c1ccccc1Cl` (centres undefined) it was -3.47 (active); in that of `CCn1c(C(C)NC(=O)c2ccc(C)cc2)n[nH]c1=S` (centres undefined), 0.28; in that of `CNC(=O)c1ccsc1NC(=O)c1ccc(S(=O)(=O)N2CCOCC2)cc1`, -1. The value for `CCOC(=O)c1ccc(N/C(=N/S(=O)(=O)c2ccccc2)c2ccccc2)cc1` was -1.09; that for `COc1ccc(S(=O)(=O)N(C)CC(=O)Nc2ccc3c(c2)OCCO3)cc1OC` was 0.96. For `Cc1nc2ccccc2n1CC(=O)N/N=C/c1cccs1`, the z-score is 0.4. Take `Cc1ccc(C(=O)N/C(=C/c2cccnc2)C(=O)O)cc1`: the z-score was 0.41. The value for `Fc1ccc2[nH]c3c(N4CCSCC4)ncnc3c2c1` was -3.08 (active); that for `CCn1c(/C=C/Nc2ccccc2)[n+](CC)c2ccc(C(=O)OCC(F)(F)F)cc21` was 1.39. In the case of `C/C(=N\N=C(N)N)c1ccc(Cl)cc1` it was -0.37. In the case of `CCCC(C)C(=O)OCC(=O)Nc1c(Br)cc(C)cc1Br` (centres undefined) it was 1.59; in that of `CCCC(=O)Nc1ccccc1N1CCN(C(=O)c2ccccc2)CC1`, -1.16.

On to `CN(C)c1cc[n+](Cc2ccccc2)cc1`, for which the z-score was 0.16. Take `Cc1cccc(N2CCN(C(=O)c3cccc(S(=O)(=O)N4CCc5ccccc5C4)c3)CC2C)c1` (centres undefined): the z-score is 0.72. On to `COc1ccc(-c2cn(-c3ccc(OC)cc3)c(=S)[nH]2)cc1`, for which the z-score was 0.64.

Regarding `CCC(C)(C)n1nnnc1C(c1ccccc1OC)N1CCSCC1` (centres undefined), the z-score was -0.08. The value for `COc1ccc(-c2nn(-c3ccccc3)cc2C(=O)Nc2nccs2)cc1OC` was -3.32 (active). In the case of `CC1CCN(C(=S)NC2CC3CCC2C3)CC1` (centres undefined), the z-score is -0.08. The value for `CCCCN(C)c1ccc([N+](=O)[O-])cc1` was -0.3. With `CCc1ccc(Oc2coc3cc(OC(=O)c4cc5ccccc5oc4=O)ccc3c2=O)cc1`, the z-score was -2.06. For the compound `Cc1ccccc1NC(=O)c1ccccc1NS(=O)(=O)c1cccc2cccnc12`, the z-score is -1.55.

For the compound `C=CCn1c(SCC(=O)NCc2ccccc2)nnc1-c1cc(Br)ccc1O`, the z-score was -0.9. For the compound `OC(COCc1ccco1)CN1CCN(c2ccccc2)CC1` (centres undefined), the z-score was 1. As to `CSc1nc(N)c(C#N)c(-c2ccccc2Cl)c1C#N`, the z-score was -2.52. `Cc1ccccc1-n1c(SCC(=O)NCc2cccs2)nnc1-c1ccncc1`: the z-score was -0.72. In the case of `COc1ccc(CC(=O)Nc2cc(S(=O)(=O)N3CCCCC3)ccc2N2CCN(C)CC2)cc1` it was 0.23.

With `C=CCNC(=O)c1ccccc1NC(=O)c1ccc(Cl)c(S(=O)(=O)Nc2cccc(C)c2C)c1`, the z-score is -3.05 (active). In the case of `COc1ccc(-c2nn3c(-c4ccccc4)nnc3s2)cc1OC` it was -1.25; in that of `CC(=O)Oc1c(C(=O)c2nnc(C)o2)c(=O)n(Cc2ccccc2)c2ccccc12`, 0.7; in that of `Cc1cc(C)c(C2C3=C(Nc4c2c(C)nn4-c2ccccn2)c2ccccc2C3=O)c(C)c1` (centres undefined), 1.27. In the case of `CC(C)(C)n1nnnc1C(c1ccc(F)cc1)N1CCN(Cc2ccc3c(c2)OCO3)CC1` (centres undefined) it was -0.6. For the compound `CC1=C(C(=O)Nc2cc(C)ccn2)C(c2cnn(C)c2)C2=C(CC(c3ccccc3)CC2=O)N1` (centres undefined), the z-score was 1.36.

Take `COC(=O)c1cc(C(=O)CSc2nc(C)cc(C)n2)ccc1O`: the z-score was -0.22.

As to `CC(C)C(=O)Nc1ccc2c3c(cccc13)CC2`, the z-score is -0.27.

Take `COC(=O)c1c(NC(=O)CN2CCN(S(=O)(=O)c3ccccc3[N+](=O)[O-])CC2)sc2c1CCC(C)C2` (centres undefined): the z-score was 0.28. Consider `Cc1nc(-c2ccc(NC(=O)c3cccs3)cc2)cs1`, for which the z-score is -0.41. In the case of `CCC(C)(C)n1nnnc1C(c1cccs1)N1CCN(Cc2ccccc2)CC1` (centres undefined) it was 0.51.

`COc1ccc(-c2ccc(Nc3ccc(S(=O)(=O)N4CCCC4)cc3)nn2)cc1OC`: the z-score is -3.54 (active). Consider `COc1cc(-c2cc(C(=O)OCC(=O)Nc3ccc4c(c3)OCO4)c3ccccc3n2)cc(OC)c1OC`, for which the z-score is -0.31.

Consider `COc1cccc(NC(=O)c2nn(C34CC5CC(CC(C5)C3)C4)cc2[N+](=O)[O-])c1`, for which the z-score is -0.19. In the case of `Cc1ccc(-n2c(SCC(=O)NCc3ccc4c(c3)OCO4)nnc2-c2cccnc2)c(C)c1` it was -4.03 (active). The value for `Cc1cc(C)c2[nH]c(=O)c(C(c3nnnn3Cc3ccc4c(c3)OCO4)N3CCCC3)cc2c1` (centres undefined) was 0.33. For the compound `COCCNC(=O)Cn1cc(C(=O)c2cccs2)c2ccccc21`, the z-score was -0.12. In the case of `CC1(c2cccc([N+](=O)[O-])c2)CC(C)(C)N(C(=O)c2ccccc2)c2ccccc21` (centres undefined) it was -0.67; in that of `CN(C)c1ccc(/C=C2\NC(=S)N(Cc3ccccc3)C2=O)cc1`, -3.38 (active).

For `COC(=O)c1ccccc1NC(=O)CSc1nnnn1C`, the z-score is 0.19. The value for `CCOc1ccc(C(=O)Nc2cccc(SC)c2)cc1` was 0.21; that for `Cc1cccc(N2CCN(C(c3ccccc3)c3nnnn3CC3CCCO3)CC2)c1C` (centres undefined) was -3.18 (active); that for `COc1cccc(C(=O)Nc2cc3c(cc2Br)OCCCO3)c1` was 0.23. Regarding `CCOc1ccc(Br)cc1S(=O)(=O)Nc1cccc(S(=O)(=O)N(CC)CC)c1`, the z-score was 1.18.

For the compound `O=C(CN(c1ccc2c(c1)OCCO2)S(=O)(=O)c1ccccc1)Nc1ccc2c(c1)OCO2`, the z-score was -3.19 (active). The value for `N#CC1=C(N)N(c2ccccc2)C2=C(C(=O)CCC2)C1c1ccccc1` (centres undefined) was -0.02. The value for `Cc1ccc2nc(-c3cccnc3)c(NC3CCCC3)n2c1` was 0.15; that for `Cc1nn(-c2ccccc2)c(C)c1C(=O)OCC(=O)NC(=O)NC1CCCCC1` was -3.49 (active). In the case of `CCOc1ccc(NC(=O)c2ccccc2NS(C)(=O)=O)cc1` it was -0.27. Turning to `O=C(COC(=O)c1ccccc1SCC(=O)NC1CCCCC1)NC1CCCCC1`, the z-score is 1.77.
